MBNL1-CUG inh = blocks human MBNL1 binding to CUG repeat RNA; Q9NR56; TR-FRET MBNL1-His/biotin-(CUG)12 binding, 665/545 ratio; Potency, µM (series often up to 57.5 µM), usual class: inhibitors; 0.036% of 280,000 active; AID 2675; active = well fitted inhibition curve with a large enough effect in the signal ratio, with a control signal flat, not every such curve was filed as active; inconclusive = small, poorly fitted or top-dose-only effect, or effect the other way, or a change in a side signal; inactive = no such curve, though single readings can be large or run the other way; the % refers to the signal ratio
Target sequence (Q9NR56 whole entry, looked up): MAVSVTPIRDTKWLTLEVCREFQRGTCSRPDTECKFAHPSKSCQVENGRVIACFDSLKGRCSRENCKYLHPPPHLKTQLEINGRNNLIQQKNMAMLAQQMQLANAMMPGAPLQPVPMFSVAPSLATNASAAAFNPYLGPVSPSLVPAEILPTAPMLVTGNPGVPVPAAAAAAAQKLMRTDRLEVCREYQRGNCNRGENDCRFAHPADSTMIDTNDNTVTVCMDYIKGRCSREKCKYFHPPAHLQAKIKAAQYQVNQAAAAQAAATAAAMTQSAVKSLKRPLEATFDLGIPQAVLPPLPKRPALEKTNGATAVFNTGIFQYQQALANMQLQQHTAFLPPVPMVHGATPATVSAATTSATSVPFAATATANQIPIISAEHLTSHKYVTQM
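TR-FRET between His-tagged MBNL1 and biotin-(CUG)12 RNA, detected with Tb anti-His antibody (0.055 ng/ul) and streptavidin-XL665 (5 nM), 60 min at room temperature. Compounds titrated 92 nM to 58 uM; 665/545 nm ratio normalized to buffer and complex controls.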
CtBP-E1A blk = CtBP/E1A binding inhibition. AlphaScreen GST-E1A/His-CtBP binding, 1536-well; active compounds read low. activity change, % (test concentration not listed). 0.49% of 340,000 active; in the data active = activity change below about -65%; inconclusive = mostly about -30% to -63%
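In 5 uL wells, 23 nL compound meets equimolar GST-E1A and His-CtBP (5X stock 125 nM each) for 2 h, 37 °C. Beads (5X, 50 ug/mL) then 1 h, 37 °C, dark.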
CBFb-RUNX1 inh = CBF-beta/RUNX1 interaction disruption; AlphaScreen CBFb-His/RUNX1-biotin binding, biochemical; Potency, µM (series often up to 59.8 µM), actives largely listed as inhibitors; 230,000 tested, under 10 active; AID 1477
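Proteins preincubated together for 20 min at RT before compound addition; 15 min later, nickel and streptavidin beads were added and left 90 min prior to AlphaScreen measurement.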
VP16 counter = Gal4-VP16 reporter inhibition counter-screen; Potency, µM (highest dose often 53.6 µM), hits mostly inhibitors; 3.5% of 310,000 active; Drosophila S2 Gal4-VP16 UAS-luciferase, luminescence, 20 h;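 also: Gal4-VP16 expression switched on by copper sulfate through the metallothionein promoter; nearly all actives have a fitted effect of over 50% in size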
Six1-Eya2 inh = blocks human Six1 binding to Eya2; Q15475+O00167; AlphaScreen GST-Six1/His-Eya2 binding, biochemical; active compounds read low; activity change, % (concentration not given with the values); 0.56% of 360,000 active; in the data active = activity change below about -65%; inconclusive = mostly about -30% to -63%
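AlphaScreen with GST-Six1 and His-Eya2 (5X mix: 250 nM and 500 nM), glutathione donor and nickel acceptor beads; buffer 50 mM Tris pH 8.0, 300 mM NaCl, 1 mM TCEP; 1 h at 37 C in the dark.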
RORgamma inh = inhibitors of mouse ROR gamma transcriptional activity. P51450. Drosophila S2 Gal4-RORgamma UAS-luciferase reporter, 20 h. Potency, µM (titrated, usually from 53.6 µM), usual class: inhibitors. 5.4% of 310,000 active; also: nearly all actives have a fitted effect of over 60% in size
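Compounds are pin-transferred onto Drosophila Schneider cells expressing a copper-inducible Gal4–ROR gamma transactivation domain fusion. After 1 hr, copper sulfate is added to 700 uM final; luciferase is read 20 hr later.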
Numbers stand for hits; . = inactive; ? = inconclusive; / = no result shown; [ ] = another dose, or the depositor's remark. Shown are actives, neighbours in structure and some others; about 5.5% of the full set was active somewhere. Unless noted, calls follow the shape of the dose curve; as a rule, active = well fitted curve in the direction sought with a large enough effect; inconclusive = small, poorly fitted or top-dose-only effect, or another doubt; inactive = no such curve, though single readings can be large; an effect the other way counts as inactive or inconclusive.

SMILES | MBNL1-CUG inh | CtBP-E1A blk | CBFb-RUNX1 inh | VP16 counter | Six1-Eya2 inh | RORgamma inh
S=c1[nH]nc(COc2ccccc2)n1/N=C/c1cccnc1 | . | . | . | ? | . | .
COc1cccc(C2=NN(C(=O)C3CC3)C(O)(C(F)(F)F)C2)c1 (configuration not stated) | / | . | / | / | . | /
O=C(NC(=S)N1CCCC1)c1ccccc1F | / | . | / | / | . | /
O=C(C[n+]1ccccc1)Nc1ccccc1Br | . | . | . | 2.82µM | . | 1.26µM
CCOc1ccc(N=NC2C(=O)N(C(N)=S)N=C2C)cc1 (configuration not stated) | ? | / | / | 0.355µM | . | 0.316µM
COc1ccc(-c2cc(C(=O)N3CCOCC3)c3ccccc3n2)cc1OC | / | . | / | / | . | /
CS(=O)(=O)N1CCC2(CC1)CN(c1ccc(-c3ccccc3)cc1)C2 | / | / | / | . | / | .
O=C(CCc1ccccc1)c1ccc2c(c1)OCCCO2 | . | . | ? | . | . | .
COc1ccc(C2=Nn3c(nnc3-c3ccccc3OC)SC2)cc1OC | . | ? | . | . | . | .
COc1cccc(/C=C/C(=O)OCC(=O)Nc2cccc(S(=O)(=O)N(C)C)c2)c1 | . | ? | . | .[10 µM] | . | .
CCOC(=O)c1ccc(NC(=S)NCCc2ccc(OC)c(OC)c2)cc1 | . | . | . | ? | . | 10µM
Cc1ccc(C)c(N2CN(CCC3=CCCCC3)CNC2=S)c1 | / | . | . | 4.5µM | . | 3.2µM
CCS(=O)(=O)Nc1cccc(-c2ccc3nnc(-c4cccnc4)n3n2)c1 | ? | -85.5 | / | . | -66.9 | .
Cc1cccc(NC(=S)NNC(=O)c2ccccc2Br)c1 | . | . | . | ? | . | 0.89µM
CCC(C)C1NC(=S)N(C2CCCCC2)C1=O (configuration not stated) | . | . | . | 11µM | . | 6.3µM
CCn1cc(C(=O)O)c(=O)c2cc(F)c(N3CCN(C(=S)NC(=O)c4cc(OC)cc(OC)c4)CC3)cc21 | . | / | / | 6.31µM | . | 2.51µM
CCc1ccc(C2=NN(CCC(=O)NC(C)CCc3ccccc3)C(=O)CC2)cc1 (configuration not stated) | . | . | . | . | . | ?
CCOC(=O)N(C)c1ccc(C(O)(C(F)(F)F)C(F)(F)F)cc1 | . | . | . | . | . | .
Cc1cc(NC(=O)/C=C/c2cccc(F)c2)n(-c2nc3ccccc3[nH]2)n1 | . | . | . | 2.8µM | . | 1.6µM
COc1ccc(-c2c(C)nn(-c3ccccc3)c2N)cc1 | . | . | . | . | . | .
Cc1ccnc(NC(=O)c2ccc3c(c2)OCO3)c1 | . | . | . | ? | . | 13µM
COCCCN(C(=S)Nc1c(C)cc(C)cc1C)C(C)c1ccccn1 (configuration not stated) | . | . | . | ? | . | 14µM
O=C(O)c1ccc(N/N=C/c2cc3cc4c(cc3nc2Cl)OCCO4)cc1 | ? | . | . | 4µM | . | 2.5µM
CN1CCN(c2ccc(-c3ccc4ccccc4n3)cc2)CC1 | . | . | . | ? | . | 0.316µM
Cc1nc2ccc(NC(=S)N3CCCC3)cc2nc1C | ? | . | . | . | . | .
SMILES | MBNL1-CUG inh | CtBP-E1A blk | CBFb-RUNX1 inh | VP16 counter | Six1-Eya2 inh | RORgamma inh
O=C(N/N=C/c1ccc(Cl)cc1Cl)c1ccncc1 | ? | / | / | . | . | .
CSc1ccc(/C=N/NC(=O)c2cccc(O)c2)cc1 | ? | . | . | 2.24µM | . | .
Cc1ccc(NC(=O)c2cc(C(C)(C)C)nn2Cc2ccccc2)cc1 | / | . | . | . | . | .
Oc1ccccc1-c1cc(-c2ccccc2)n[nH]1 | / | . | / | / | . | /
Cc1ccc(C(=O)/C=C/Nc2cccc(O)c2)cc1 | ? | . | . | 1µM | . | 2.2µM
O=C(/C=C/c1ccc(Cl)cc1)Nc1nccs1 | . | / | . | . | . | 8.9µM
O=C(C[n+]1ccccc1)N/N=C/c1cc(Br)cc(Br)c1O | . | . | / | . | -89.1 | .
Cc1ccc(/C=N/n2c(-c3cccnc3)n[nH]c2=S)s1 | . | . | . | ? | . | 7.08µM
CC1=C(C(=O)c2ccccc2)C(c2cn(-c3ccccc3)nc2-c2ccc(Cl)cc2)NC(=S)N1 (configuration not stated) | . | . | . | 3.55µM | . | 5.62µM
CC[C@H](Cc1c(I)cc(I)c(N)c1I)C(=O)O | / | / | . | . | / | .[2.98 µM]
Cc1ccc(/C=C/C(=O)c2ccccc(=O)c2O)c(C)c1 | .[11.5 µM] | . | . | ? | . | 7.08µM
CC(C)=CCC/C(C)=C/C=N/NC(=O)c1ccc([N+](=O)[O-])cc1 | . | . | . | 2.82µM | . | 3.55µM
NNc1nc(-c2ccccc2)c2ccccc2n1 | . | . | . | ? | . | 7.9µM
C/C=C/C(=O)[C@@H](C)[C@@H](/C=C/C[Si](C)(C)C)c1ccccc1 | / | / | . | ? | / | ?
CCNC(=S)N1CCC(NC(=O)C2CCCCC2)CC1 | . | . | . | . | . | .
Cc1ccc(S(=O)(=O)/N=C2/C=C(Sc3ncn[nH]3)C(=O)c3ccccc32)cc1 | / | . | . | 3.5µM | ? | 3.5µM
COC(=O)CN1C(=O)COc2ccc(S(=O)(=O)N3CCCCC3)cc21 | / | . | / | / | . | /
CCOC(=O)C1=C(C)NC(=S)N(C=O)C1c1ccccc1 (configuration not stated) | . | . | . | ? | . | 11µM
COc1ccccc1NC(=S)N1CCCc2ccccc21 | . | . | . | . | . | 2.82µM
COc1cc2ncc(S(=O)(=O)c3ccccc3)c(N3CCCC(C)C3)c2cc1OC (configuration not stated) | . | . | / | . | ? | ?
COc1cc(NS(=O)(=O)c2ccc(NC(=S)NC(=O)c3cccs3)cc2)nc(OC)n1 | . | . | . | . | . | .
CC(=O)NC(=S)NNC(=O)COc1ccc([N+](=O)[O-])cc1 | . | / | . | . | . | .
O=[N+]([O-])c1ccc(Nc2ccc(Cl)cc2)nc1 | . | . | . | . | . | .
C/C(=N\NC(=O)c1cccc(Cl)c1)c1cccc(NC(=O)C(C)C)c1 | . | . | . | . | . | .
O=C(CCc1ccccc1)NNC(=S)NC(=O)c1ccccc1 | . | . | . | ? | . | 4.5µM
NNc1nc2cccnc2n(CCNc2ncc(C(F)(F)F)cc2Cl)c1=O | / | . | ? | . | . | 10µM
COc1ccc(/C=N/NC(=O)c2ccc(O)cc2O)cc1CSc1ccccn1 | . | ? | . | 2µM | . | 0.089µM
CCCCCC(=O)NNC(=S)NC(=O)c1ccc([N+](=O)[O-])cc1 | / | . | . | 6.31µM | . | 2.82µM
